# Sampled rows, rich in hits. Any-hit rate of the full collection: about 1.6%.
# eIF4H FP inh: inhibitors of RNA binding by human eIF4H | 290,000 compounds, 0.94% hits | eIF4H fluorescence polarization binding assay | AID 2012 | inhibition, % at 35 µM;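 note: calls also rest on retests at 20 µM and on dose response follow-up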
# PABP1 MLLE inh: blocks PAM2 peptide binding to the PABP1 MLLE domain | P11940 | GST-MLLE / FITC-PAM2 fluorescence polarization | inhibition, % at 20 µM | AID 588489 | 360,000 compounds, 0.36% hits; in the data active = inhibition above about 35%, passing the limit was not always enough;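 note: plate controls were DMSO wells with GST-MLLE for no effect and wells lacking GST-MLLE protein for full effect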
# PERK inh: blocks human PERK kinase | AID 1416 | inhibition, % at 5.6 µM | 220,000 compounds, 0.17% hits | Q9NZJ5 | CHO PERK-DD fusion, SEAP luminescence translation reporter;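 active = inhibition above the mean inhibition of all tested compounds plus 3 SD, set separately per screening campaign, cut at about 2.9% in these data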;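 note: PERK kinase domain activated by AP20187 dimerizer at 100 nM; 0% = DMSO with dimerizer and 100% = rapamycin at 8.4 µM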
# eIF4E 4G PPI: inhibitors of eIF4E and eIF4G interaction in translation initiation; P63073+Q04637; TR-FRET eIF4E-eIF4GI(517-606) binding, 2 h; inhibition, % at 21.7 µM; 220,000 compounds, 0.37% hits;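 active = inhibition above about 30%, limit read from the data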;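 note: 0% = full FRET control wells and 100% = background wells lacking eIF4GI fragment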
# PABP polyA inh: PABP-poly(A) binding inhibition; inhibition, % at 35 µM; PABP-poly(A) RNA binding, fluorescence polarization; P11940; 290,000 compounds, 1% hits;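 note: calls also rest on retests at 20 µM and on dose response follow-up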
# Numbers without * were called inactive; ? = inconclusive; · = not tested or not shown; [ ] = dose if it differs, or a comment. Unless noted, the rule behind the calls is not given here.
SMILES,eIF4H FP inh,PABP1 MLLE inh,PERK inh,eIF4E 4G PPI,PABP polyA inh
N#CC1=C(N)N(c2ccccc2)C(=O)C1,32,-1,0,-5,54*
O=C(C1CCN(S(=O)(=O)c2ccc(Cl)cc2)CC1)N1CCN(c2ccccn2)CC1,·,-5,·,·,·
CCOc1ccccc1OCc1nn2c(COc3ccccc3)nnc2s1,-7,25,0,32*,2
CC(C)(C)c1cc(C2COC(=O)COCCOCC(=O)OCCOCCO2)cc(C(C)(C)C)c1O (stereo not drawn),·,-7,·,·,·
CCCCCN1C=CC(=C2C(=O)c3ccccc3C2=O)C=C1,88*,-3,0,3,1.7*
Cc1ccc(NC(=O)CN2C(=O)N/C(=C/c3ccco3)C2=O)cc1,90*,19,0,15,59*
C[C@@H]1CN([C@H](C)CO)S(=O)(=O)c2ccc(C#Cc3ccccc3F)cc2O[C@H]1CN(C)C(=O)c1ccc2c(c1)OCO2,·,7,·,·,·
Cc1cccc(-n2c(C)cc(C=C3C(=O)c4ccccc4C3=O)c2C)c1,-1,-126,0,-319,-8
COc1cc(/C=C(\C#N)c2nc3ccccc3[nH]2)cc(OC)c1O,?,-131,0,30*,?
O=C(O)c1ccc(/C=N/NC(=O)c2ccc(CN3c4cccc5cccc(c45)S3(=O)=O)cc2)cc1,59*,-8,1,-6,18
CC(OC(=O)c1cc(=O)[nH]c2ccccc12)C(=O)NC1CCCCC1C (stereo not drawn),·,12,·,·,·
CC(C)[C@H](NC(=O)N1CCn2c1nc1ccccc12)C(=O)N1CCCCC1,-2,-3,·,·,8
O=C(Nc1ccccc1C(=O)NC1CC1)c1ccccc1F,·,10,·,·,·
CCC1c2ccc(C)n2CCN1C(=O)Nc1ccccc1C(=O)OC (stereo not drawn),132,24,0,6,125*
CCOC(=O)c1[nH]cnc1N=Nc1c(O)ccc2ccccc12,?,51*,0,8,-6
CCN1/C(=C/c2ccc3ccccc3[n+]2CCCS(=O)(=O)[O-])C=Cc2cc(C)ccc21,-25,-180,·,·,32
N#C/C(=C/c1ccccc1[N+](=O)[O-])C(=O)NCc1ccco1,63*,20,1,1,9.5*
O=C(N/N=C/c1ccoc1)c1cc(O)cc(O)c1,96*,-7,·,·,74*
O=C(CSc1nccn(-c2ccc(Br)cc2)c1=O)Nc1ccccc1F,·,35,·,·,·
Cc1ccc(NC(=O)CSc2nnc(-c3ccco3)c(-c3ccco3)n2)cc1,100*,21,1,1,89*
CCN(CC)c1ccc(N=Cc2ccccc2[N+](=O)[O-])cc1,2,24,0,5,-6
O=C(NCCCNC(=O)c1cc(Cl)ccc1Cl)c1ccccn1,-18,-13,·,·,-5
COCc1cc(C)n(CC(=O)Nc2ccc(N3CCOCC3)cc2)c(=O)c1C#N,·,-5,·,·,·
Cc1ccc(C)c(S(=O)(=O)C(C#N)c2nc3ccccc3nc2N2CCCC2)c1 (stereo not drawn),?,0,0,7,?
CC(=O)Nc1cc(N2C(=O)CCC2=O)ccc1Cl,-4,-1,0,-4,10
SMILES,eIF4H FP inh,PABP1 MLLE inh,PERK inh,eIF4E 4G PPI,PABP polyA inh
Cc1cccc(-n2nnnc2SCC(=O)c2cc(C)n(CC3CCCO3)c2C)c1 (stereo not drawn),53*,-98,0,-22,55*
Cc1cc(C(O)c2ncc(-c3ccccc3F)[nH]2)ccc1F (stereo not drawn),·,-8,·,·,·
Cc1cccc(NC(=O)C2C(c3ccccc3)C2(Cl)Cl)c1 (stereo not drawn),-3,1,0,1,-5
CCC1=NN2C(=N)/C(=C/c3ccc(OS(=O)(=O)c4ccccc4)c(OC)c3)C(=O)N=C2S1,-22,15,·,·,13
Cc1ccc(SCC(=O)Nc2ccc(-c3nnc(-c4ccco4)o3)cc2)cc1,58*,9,1,-7,79*
O=C(CCSc1ccc(Cl)cc1)c1ccco1,-2,35,·,·,-4
O=c1cccccc1NN=C1CCCCCC1,59*,18,0,-1,28*
COc1ccc(S(=O)(=O)N2CCN(C)CC2c2ccccc2)cc1OC (stereo not drawn),·,3,·,·,·
O=C(Nc1ccc(Oc2ccccc2)cc1)c1csc([C@@H]2O[C@H](CO)[C@H](O)[C@H](O)[C@H]2O)n1,·,3,·,·,·

# Source: PubChem
